Rows were chosen to be rich in hits. Some 10% of all compounds tested hit in one or more screens of this group.
ALDH1A1 block – ALDH1A1 (human) enzyme inhibition. AID 1030. 7.3% of 220,000 active. Potency, µM (doses to about 75.3 µM), inactives show top-dose activity, negative = inhibition, actives largely listed as inhibitors. Purified ALDH1A1, NADH fluorescence, propionaldehyde substrate; active = well fitted inhibition curve with a large enough effect, not every such curve was filed as active; inconclusive = small, poorly fitted or top-dose-only effect, or another doubt; inactive = no such curve, though single readings can be large or run the other way;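 also: potency is read from the fitted curve at half-maximal effect; plate controls were no enzyme wells and a reference inhibitor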
Target sequence (P00352 whole entry, looked up): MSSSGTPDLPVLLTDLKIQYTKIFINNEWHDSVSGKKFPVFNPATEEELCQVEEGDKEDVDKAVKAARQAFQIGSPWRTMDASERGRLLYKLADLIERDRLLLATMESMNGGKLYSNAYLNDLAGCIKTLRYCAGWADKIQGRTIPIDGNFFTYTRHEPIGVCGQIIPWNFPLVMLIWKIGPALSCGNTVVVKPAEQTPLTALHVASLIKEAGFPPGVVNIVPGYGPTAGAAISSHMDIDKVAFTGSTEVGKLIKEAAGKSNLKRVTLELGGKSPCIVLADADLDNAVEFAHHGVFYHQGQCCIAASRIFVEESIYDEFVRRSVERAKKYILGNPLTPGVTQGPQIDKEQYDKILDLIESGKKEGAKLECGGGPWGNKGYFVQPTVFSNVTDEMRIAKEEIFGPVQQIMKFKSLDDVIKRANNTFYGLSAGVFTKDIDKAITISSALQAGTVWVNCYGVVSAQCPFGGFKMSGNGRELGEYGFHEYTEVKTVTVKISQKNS
HPGD block – blocks human HPGD enzyme activity; P15428; purified HPGD, NADH fluorescence kinetic, PGE2 substrate; Potency, µM, for inactives: at the top dose activity change, negative = inhibition, actives largely listed as inhibitors; 4.3% of 150,000 active; active = well fitted inhibition curve with a large enough effect, not every such curve was filed as active; inconclusive = small, poorly fitted or top-dose-only effect, or another doubt; inactive = no such curve, though single readings can be large or run the other way; also: potency is read from the fitted curve at half-maximal effect
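20 nM HPGD preincubated 15 min at room temperature with compound in 50 mM Tris-HCl pH 8, 0.01% Tween 20. Started with 1 mM NAD+ and 30 uM prostaglandin E2; NADH fluorescence (360/450 nm) read 5 times over 30-s intervals, last minus first.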
GLA inh pH 4.5 – blocks human alpha-galactosidase A at pH 4.5; purified enzyme, 4-MU-alpha-Gal fluorescence, pH 4.5; activity change, negative = inhibition, % at 105 µM; 230,000 tested, under 10 active; AID 1467;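 also: 0% = full activity with enzyme and -100% = basal without enzyme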
12-hLO inh – inhibitors of human 12-lipoxygenase (ALOX12); P18054; purified 12-hLO, xylenol orange hydroperoxide absorbance; Potency, µM (doses to about 57.1 µM), for the others: top-dose activity change, negative = inhibition, actives largely listed as inhibitors; 0.12% of 150,000 active; also: potency is read from the fitted curve at half-maximal effect; nearly all actives have a fitted effect of over 55% in size
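150 nM 12hLO, 25 mM Hepes pH 7.0 + 0.01% Triton X-100; cpd preinc 15 min RT; 40 uM arachidonic acid, 30 min RT; Fe-XO 30 min; A573/A405 ratio as read-out.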
PNC assembly inh – perinucleolar compartment assembly inhibition. PC3M PTB-GFP, PNC prevalence imaging, 16 h; hits give low values. activity change (PNC), negative = inhibition, % at 10 µM. 3.1% of 140,000 active. AID 2417;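 active = readout at or below -70, meaning at least 70% loss of cells showing the perinucleolar compartment, a nuclear body marking cancer cells; inconclusive = readout between -30 and a set limit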;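 also: plate controls were DMSO wells for no effect and camptothecin positive control wells for full effect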
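Compounds are pinned in duplicate onto adhered PC3M cells stably expressing GFP-tagged PTB and incubated 16 h at 37 C. Cells are then fixed, nuclei stained with Hoechst, and PNC-positive cells counted.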
GLA spleen mod – inhibitors or activators of human alpha-galactosidase in spleen homogenate | P06280 | human spleen homogenate, 4MU-alpha-Gal fluorescence, 40 min | Potency, µM (doses to about 80 µM), for the others: at the top dose activity change, negative = inhibition, usual class: inhibitors | 0.008% of 240,000 active | AID 2107;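 also: potency is read from the fitted curve at half-maximal effect; 0% = enzyme with vehicle and -100% = no enzyme basal signal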
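Human spleen homogenate (1 ug) was the enzyme source, with 4-methylumbelliferyl-alpha-D-galactopyranoside (1 mM final) in pH 5.0 citrate buffer with 0.01% Tween-20. Compounds were titrated; after 40 min at 37C, NaOH/glycine stop, 4-MU fluorescence read; AC50 from Hill fits.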
* marks the source's active call; other numbers are inactive results; ? = inconclusive; · = no result given; [ ] = dose if it differs, or a comment. Unless noted, calls follow the shape of the dose curve; as a rule, active = well fitted curve in the direction sought with a large enough effect; inconclusive = small, poorly fitted or top-dose-only effect, or another doubt; inactive = no such curve, though single readings can be large; an effect the other way counts as inactive or inconclusive. Unless noted, % is scaled to controls: 0 for no effect and ±100 for the full control effect.

SMILES | ALDH1A1 block | HPGD block | GLA inh pH 4.5 | 12-hLO inh | PNC assembly inh | GLA spleen mod
COc1ccc(CN(C(=O)c2ccco2)c2ccccc2)cc1 | -4% | -21% | -5 | -3% | 1 | -5%
O=C(c1ccncc1)c1ccc(N2CCN(C3CC(=O)N(Cc4ccccc4)C3=O)CC2)cc1 (configuration not stated) | -11% | -12% | -10 | -1% | 22 | 8%
Cc1occc1C(=O)Nc1ccc2c(c1)OCCO2 | 13µM* | 16µM* | -13 | -1% | -9 | 15%
C[C@H]1CC[C@H]2C(=O)N3[C@H](c4ccccc4Br)[C@@H](C)CC[C@H]3C(=O)N2[C@@H]1c1ccccc1Br | ? | -7% | -7 | -6% | 17 | -7%
CCOC(=O)CC(=O)CSc1ncnc2c1nnn2-c1ccc(OC)cc1 | -13% | · | 2 | · | · | 0%
Cc1cc(C)nc(N(C#N)Cc2ccccc2Cl)n1 | 14µM* | -3% | 7 | 0% | 58 | 9%
O=[N+]([O-])c1cccc(COc2ncnc3cc([N+](=O)[O-])ccc23)c1 | ? | · | -2 | · | · | -3%
Cc1nn(-c2ccccc2)c(Cl)c1C(=O)Nc1nnc(C2CCCC2)s1 | 2.8µM* | -19% | -8 | -6% | -85* | -8%
O=C(O)CSC1CC(=O)N(c2ccc(Cl)cc2)C1=O (configuration not stated) | ? | -2% | 1 | -8% | ? | -21%
Clc1ccc(C2=NN=C3COc4ccccc4N3C2)cc1 | 6% | 20µM* | 3 | 3% | 47 | 3%
O=C(/C=C/c1ccccc1[N+](=O)[O-])c1ccccc1Br | ? | · | 2 | · | · | 4%
C/C(=N/NS(=O)(=O)c1ccc(C)cc1)c1c(O)c2ccccc2oc1=O | · | · | 1 | · | · | 0%
CC(=O)N1C(=O)/C(=C2\SC(=S)N(NS(=O)(=O)c3ccc(C)cc3)C2=O)c2ccccc21 | 13µM* | · | -2 | · | · | -3%
O=C(Nc1ccccc1Cl)C(Cl)C(=O)c1ccccc1 (configuration not stated) | 1.8µM* | · | 6[21.1 µM] | · | · | 1%
COc1cc(NS(=O)(=O)c2ccc(NC(=S)NC(=O)c3sc4ccccc4c3Cl)cc2)ncn1 | 22µM* | -16% | 6 | -1% | ? | 4%
O=C(Cn1ccnc1[N+](=O)[O-])NCCO | 0% | -11% | -7 | 7% | · | 0%
CCCC/C=C/C(NC(=O)Oc1cccc(C(F)(F)F)c1)c1ccccc1 (configuration not stated) | -9% | -14% | -6 | -3% | · | -3%
O=C(NC(NC(=S)Nc1c(Cl)cccc1Cl)C(Cl)(Cl)Cl)OCc1ccccc1 (configuration not stated) | 10µM* | -13% | ? | -21% | ? | 1%
CC1CC(C)(C)NC(=S)O1 (configuration not stated) | 6% | · | -3 | · | · | 6%
CCC(C)CCCCC(=O)NC(CCN)C(=O)NC(C(=O)NC(CCN)C(=O)NC1CCNC(=O)C(C(C)O)NC(=O)C(CCN)NC(=O)C(CCN)NC(=O)C(CC(C)C)NC(=O)C(Cc2ccccc2)NC(=O)C(CCN)NC1=O)C(C)O (configuration not stated) | 10% | -2% | 1 | ? | · | -3%
Cc1ccc(C(=O)NCc2ccc(Cl)c(Cl)c2)o1 | 2% | 13µM* | 2 | -2% | 18 | 2%
O=C(O)c1cc(-c2ccc(O)cc2)on1 | ? | · | 4 | · | · | 10%
Cc1ccc(NCN2C(=O)C(=O)c3ccccc32)nc1 | 0.14µM* | -13% | -4 | 2% | ? | 9%
CCCC(c1nnnn1CC1CCCO1)N1CCN(c2ccccc2)CC1 (configuration not stated) | -3% | · | 1 | · | · | 5%
COc1cccc(-c2ccc3ncnc(NCCc4c[nH]c5ccc(OC)cc45)c3c2)c1 | -7% | · | · | · | · | -16%
SMILES | ALDH1A1 block | HPGD block | GLA inh pH 4.5 | 12-hLO inh | PNC assembly inh | GLA spleen mod
CC(C)Cn1c(=S)[nH]c2cc(Cl)ccc21 | 8.9µM* | · | -2 | · | · | -8%
CCCCCCCCCCCC | · | · | · | · | · | -1%
COC(=O)C(CCSC)NC(=O)c1cc2c(n(-c3ccccc3)c1=O)CC(C)(C)CC2=O (configuration not stated) | 28µM* | -7% | 16 | 0% | 18 | -8%
COc1ccc(C(C)=O)cc1COc1cc(C)c(Cl)c(C)c1 | 1% | · | 4 | · | · | -8%
CCN(CC)S(=O)(=O)c1ccc(Cl)c(C(=O)N2CCc3ccccc32)c1 | ? | -11% | 0 | -2% | ? | -10%
O=C(Nc1ccc(Cl)cc1)N1CCC(CO)(Cc2ccccc2)CC1 | 13µM* | · | 4 | · | · | -3%
N[C@@H](Cc1[nH]nc2ccccc12)C(=O)O | -8%[13.5 µM] | -4% | · | 0%[11.4 µM] | · | ·
COc1ccc(-c2csc(C)n2)cc1 | 6% | -4% | -4 | -5% | -20 | 6%
BrC(/C=N/Nc1nc(N2CCOCC2)nc(N2CCOCC2)n1)=C/c1ccccc1 | ? | 16µM* | 12 | 2% | -96* | -2%
COc1ccc(NS(=O)(=O)c2ccc(NC(=S)NC(=O)c3cccnc3)cc2)nn1 | 15µM* | · | -1 | · | · | -1%
CN1CCN(c2ccc(NC(=O)c3cccs3)cc2)CC1 | 0% | · | 6 | · | · | 3%
CC(C(=O)N1CCCCC1)n1sc2ccccc2c1=O (configuration not stated) | 3% | 3.5µM* | -2 | -5% | 33 | -2%
COc1ccc(CNc2ncnc3ccc(-c4ccccc4C#N)cc23)c(OC)c1 | ? | · | · | · | · | -29%
CCOC(=O)/C(C#N)=C/c1ccc(OC)c(OC)c1 | ? | -3% | 3 | -8% | -10 | 4%
CCCN1C2=C(C(=O)CC(C)(C)C2)C(c2ccc(F)cc2)C2=C1c1ccccc1C2=O (configuration not stated) | ? | 35µM* | -1 | 0% | 50 | 2%
COc1cc(-c2cc(=O)c3c(O)c(OC)c(OC)c(OC)c3o2)cc(OC)c1OC | 11µM* | -12% | 5 | -1% | · | 6%

Screening data (PubChem BioAssay)
